# Measurements: the supplement of paper PMC11219838
# Values without a mark were called inactive.
# Tested on: Caenorhabditis elegans L1 (N2)
# Assay: survival and reproduction score of C. elegans L1 (0: 0-10 living worms, 1: 11-20, 2: 21-50, 3: >50, 4: overgrown) (score 0-4); higher = more worms, less nematicidal, active = 1 or less; extreme values may be limits of the assay
# Conditions: 60 µM; 6 days; temperature: 20 °C
# How it was run: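 In liquid NGM with E. coli HB101, approximately 20 synchronized C. elegans N2 L1s per 96-well well were exposed to compound at 60 µM final (0.6% v/v DMSO) for 6 days at 20 °C with shaking at 200 rpm in sealed plates. Survival and reproduction were judged under a dissection microscope as an ordinal rating of living worms per well. Ratings went from 0 (0–10 worms) to 4 (overgrown, starved) and were averaged over two biological replicates.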
row,Compound,survival and reproduction score
1,CCOc1ccccc1NC(=O)CSc1nnc(-c2ccccc2)o1,4
2,Cc1cc(OCc2nc(-c3cccnc3)no2)c(C)cc1Br,4
3,COc1ccc(Cl)cc1-c1noc(-c2cccc(C)c2)n1,4
4,Cc1cc(OCc2nc(-c3ccncc3)no2)ccc1Br,4
5,COc1cccc(CSc2nnc(-c3ccco3)n2C)c1,2
6,O=C(CSc1nnc(-c2cccc3ccccc23)o1)Nc1cccc(F)c1,4
7,COc1ccccc1OCc1nc(-c2cccc(Br)c2)no1,4
8,CCOc1nc(-c2ccccc2)ccc1-c1noc(-c2ccccc2F)n1,4
9,COc1ccc(-c2nnc(SCc3ccc(C#N)cc3)o2)cc1,4
10,CCOc1ccc(NC(=O)CSc2nnc(-c3ccccc3Cl)o2)cc1,4
11,COc1ccc(-c2noc(C3CCCCC3)n2)cc1,4
12,c1ccc(-c2nnc(SCc3nc4ccccc4[nH]3)o2)cc1,4
13,Cc1ccc(SCc2nc(-c3ccc(C)cc3)no2)cc1,4
14,Cc1ccc(OCc2nc(-c3ccncc3)no2)c(Br)c1,3.5
15,CC(C)(C)c1ccc(OCc2nc(-c3ccncc3)no2)c(Br)c1,4
16,COc1cccc(NC(=O)c2ccccc2-c2nc(-c3ccc(F)cc3)no2)c1,4
17,Cc1ccc(-c2nnc(SCC(=O)Nc3c(C)cc(C)cc3C)o2)cc1,4
18,COc1ccc(-c2noc(-c3ccccc3C(=O)Nc3ccc(NC(C)=O)cc3)n2)cc1,4
19,O=C(CSc1nnc(-c2ccc(Cl)cc2)o1)NC1CCCCC1,4
